Screens deposited in PubChem by National Center for Advancing Translational Sciences (NCATS).
LASV entry inh – qHTS for Inhibitors of binding or entry into cells for Lassa Virus; Lassa virus pseudotype entry inhibition, cell reporter; Potency, µM (doses to about 37.9 µM), without a hit: at the top dose activity change, negative = inhibition, actives largely listed as inhibitors; hit rate 1.2% among 300,000; AID 540256, 2011; calls by dose curve; tested in HEK293 cells; also: potency is read from the fitted curve at half-maximal effect; nearly all actives have a fitted effect of over 50% in size
Marburg entry inh – qHTS for inhibitors of binding or entry into cells for Marburg Virus; Marburg virus pseudotyped entry inhibition, cell reporter; Potency, µM (series often up to 37.8 µM), without a hit: at the top dose activity change, negative = inhibition, usual class: inhibitors; hit rate 1.8% among 300,000; AID 540276, 2011; calls by dose curve; tested in HEK293 cells; also: potency is read from the fitted curve at half-maximal effect
FMDV inh – High Throughput Screening for Foot and Mouth Disease Virus Antivirals. hit rate 1.2% among 410,000. FMDV antiviral cell-based qHTS. Potency, µM (doses to about 57.9 µM), inactives show at the top dose activity change, negative = inhibition, hits mostly inhibitors; calls by dose curve; tested in HEK293T cells; also: read-out not given here; potency is read from the fitted curve at half-maximal effect; nearly all actives have a fitted effect of over 45% in size
Vaccinia mCherry – qHTS for Stage-Specific Inhibitors of Vaccinia Orthopoxvirus: mCherry Reporter Primary qHTS | Potency, µM (doses to about 36.5 µM), without a hit: at the top dose activity change, negative = inhibition, usual class: inhibitors | hit rate 0.63% among 310,000 | Vaccinia virus mCherry reporter infection, fluorescence; calls by dose curve; tested in A549 cells; also: potency is read from the fitted curve at half-maximal effect; nearly all actives have a fitted effect of over 35% in size
HCMV inh – qHTS Assay for inhibitors of the human cytomegalovirus (HCMV); HFF cells, HCMV-luciferase reporter, 72 h; hits give low values; hit rate 4.5% among 410,000; activity change, negative = inhibition, % at 57.5 µM; in the data active = activity change below about -60%; inconclusive = no clear call, values can overlap the other calls; inactive = above about -39%
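Two-dose cell screen: HFF monolayers treated with compounds and infected with luciferase-expressing HCMV at 1 PFU/cell, 72 h at 37C, then lysed for luciferase measurement.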
Vaccinia Venus – qHTS for Stage-Specific Inhibitors of Vaccinia Orthopoxvirus: Venus Reporter Primary qHTS; Vaccinia virus Venus reporter expression, fluorescence; Potency, µM (titrated, usually from 36.5 µM), for inactives: top-dose activity change, negative = inhibition, most hits filed as inhibitors; hit rate 0.46% among 330,000; AID 720580, 2013; calls by dose curve; tested in A549 cells; also: potency is read from the fitted curve at half-maximal effect; nearly all actives have a fitted effect of over 30% in size
Active calls of the source: *; i = inactive; ? = inconclusive; . = no result given; [ ] = dose if it differs, or a comment. In the library only some 6.5% were active in any assay of this set; here they are far more common. % is scaled to controls: 0 for no effect and ±100 for the full control effect.

SMILES	LASV entry inh	Marburg entry inh	FMDV inh	Vaccinia mCherry	HCMV inh	Vaccinia Venus
Cc1cccc(Cn2nc(C(C)(C)C)cc2C(=O)Nc2ccc(F)cc2)c1	?	?	?	-22%[7.34 µM]	-93*	11%[7.34 µM]
COc1ccc(NC(=O)/C(C#N)=C/c2ccc(Sc3nncn3C)c([N+](=O)[O-])c2)cc1	4%[46.1 µM]	?	32µM*	-17%	28	-26%
O=C(CSc1nc(-c2ccccc2)cc(C(F)(F)F)n1)NCc1ccco1	2%	-19%	.	-14%	14	-17%
Cc1ccc(S(=O)(=O)NC(=O)Nc2ccc(N(C)C)cc2)cc1	13µM*	?	24%	?	-18	?
O=C(NC1CCCCCCC1)c1cc(COc2ccc3ncccc3c2)on1	?	-19%[46.1 µM]	3.5µM*	-25%	?	-18%
Cc1ccc2nc(N=C(N)N)nc(C)c2c1	-13%	?	?	i	-89*	-20%
COc1ccc(-c2nc3ccccc3s2)cc1O	7.1µM*	7.1µM*	-58%	-21%	?	-16%
COC(=O)c1ccccc1-c1cc(C)cc2c1OC(CNC(=O)c1occc1C)C2 (centres undefined)	.	.	32%	-4%	.	-13%
COc1ccc(C(=O)/C=C/c2ccc(N(C)C)cc2)c(OC)c1	10µM*	7.1µM*	43%	?	-6	7%
COc1ccc(CCNC(=S)NC2CCN(Cc3ccccc3)CC2)cc1	-6%[46.1 µM]	?	-22%	?	-72*	-9%
c1ccc2[nH]c(CSc3nnc(-c4ccncc4)o3)nc2c1	4%	-1%	?	.	-22	?
O=C(c1ccnc(-n2cnnn2)c1)N1CCOc2ccc(C(O)CCc3ccccc3)cc2C1 (centres undefined)	.	.	15%	-8%	.	-1%
COC(=O)C1=C(C)N(Cc2ccco2)C(=O)NC1c1ccc(Br)cc1 (centres undefined)	3%[14.3 µM]	?	.	.	.	.
O=C1c2cccc3cccc(c23)C(=O)N1CC1CCN(CC(O)COc2ccc3ccccc3c2)CC1 (centres undefined)	.	-1%	?	.	-19	.
Cc1ccc(-c2nnc3n2N=C(c2ccccc2Br)CS3)cc1	?	?	-18%	-24%	-78*	-17%
COc1cc2c(=O)[nH]c3cc([N+](=O)[O-])ccc3c2cc1[N+](=O)[O-]	.	.	-13%	?	-94*	-17%
COc1ccc(-c2nsc3c(N4CCCCC4)ncnc23)cc1	?	?	?	.	-83*	.
COc1cccc(CNc2nc3cc(-c4ccc(F)cc4)sc3c(=O)n2C)c1OC	.	.	-20%	7%	-71*	-12%
Cc1nc(-c2cccc(NC(=O)COc3ccc(Cl)cc3)c2)cs1	?	13µM*	?	-7%	-64*	-21%
COc1ccc(Cc2noc(CN3CCN(c4ccc(Cl)cn4)CC3)n2)cc1OC	?	?	13µM*	-16%	-32	?
O=C(c1ccc(CSc2nc3ccncc3[nH]2)cc1)N1CCCCC1	-12%	-6%	-14%	-5%	10	-11%
COc1ccc2cc(-c3ccccc3)c(=O)oc2c1	4.5µM*	?	-20%	i	0	-25%
CCOc1ccc(-c2cccc(NC(=O)c3ccco3)c2)nn1	-11%	-6%	4%	-3%	3	-15%
O=C(CCl)NC(=O)NC12CC3CC(CC(C3)C1)C2	?	?	?	i	-99*	-6%
Brc1cccc(-c2nc3c4ccccc4ccn3c2Cc2ccsc2)c1	.	.	2%	i	64	6%
SMILES	LASV entry inh	Marburg entry inh	FMDV inh	Vaccinia mCherry	HCMV inh	Vaccinia Venus
COc1cc(=O)n2c(c1C(=O)NCc1cccc(F)c1)CCN(Cc1cccnc1)CC2	.	.	-3%	i	.	-3%
CCOc1ccc(/C=C/c2nc(C#N)c(NCc3ccccc3)o2)cc1	-20%[46.1 µM]	-19%[46.1 µM]	?	?	-93*	?
OCC1(Cc2ccc(Cl)cc2)CCN(CCCc2ccccc2)CC1	?	?	-17%	i	-9	-24%
COC(=O)C1CCN(Cc2ccc3c(c2)CN(C(=O)c2cc(-c4ccc(C)o4)[nH]n2)CCO3)CC1	.	.	-8%	6%	.	7%
O=C(O)CCCN1C(=O)C2C3C=CC(C2C1=O)C1C(=O)N(CCCC(=O)O)C(=O)C31 (centres undefined)	-14%	0%	-9%	-10%	-4	-5%
Oc1cccc(-c2nc3ccccc3s2)c1	?	7.1µM*	-44%	.	178	-20%
COc1ccc(OC)c(C(=O)C(=O)c2cc(OC)ccc2OC)c1	-4%	?	-27%	-5%	-2	-5%
CCOC(=O)C1CCCCN1Cc1nc(N2CCN(C(C)=O)CC2)c2ccccc2n1 (centres undefined)	.	.	5%	-8%	.	8%
COc1ccc(CCNC(=O)CN(C2CCCCC2)S(C)(=O)=O)cc1OC	7%	4%	.	i	-4	-18%
COc1ccc(Cn2cnc3cnc(Nc4ccc(C(=O)N(C)C)cc4)cc32)cc1OC	.	.	.	.	2	.
CC(=O)N1Cc2ccccc2C(C)CC12CCCC2 (centres undefined)	-11%	-7%	25µM*	i	26	-12%
CC1CCCCC1NC(=S)Nc1ccc(SC(F)F)cc1 (centres undefined)	?	-17%	-9%	.	-100*	?
Clc1ccccc1-c1nnc2sc(-c3ccncc3)nn12	.	.	-3%	-9%	-16	-9%
O=C(Nc1ccc2nc(C3CC3)n(Cc3ccc(F)cc3)c(=O)c2c1)c1ccco1	?	-29%	-20%	?	-69*	?
O=C(Nc1ccc(NC(=O)c2ccco2)cc1)c1ccco1	0%[46.1 µM]	11%[46.1 µM]	43%	-12%	-4	-5%
CN1C(=O)/C(=C\c2ccccc2F)Sc2ccc(C(=O)NC3CCN(Cc4ccccc4)CC3)cc21	.	.	?	.	-71*	.
CCOc1ccc(-c2cc(C(=O)NCCc3ccccc3)c3c(-c4ccc(C)cc4)[nH]nc3n2)cc1	-1%[46.1 µM]	.	33%	-14%	-17	-24%
S=C(NCCSCc1ccc(Cl)c(Cl)c1)Nc1ccccc1	?	?	13%	i	-22	-25%
O=S(=O)(c1ccc(F)cc1)N1CCc2ccccc21	.	.	-21%	.	-34	.
CC(=O)c1ccc(OCc2cn(CC(=O)c3ccc(O)cc3)nn2)cc1C	-2%[46.1 µM]	.	.	.	.	.
O=C(NCc1ccccc1)C(c1ccccc1)N(Cc1ccc2c(c1)OCO2)C(=O)Cc1cccs1 (centres undefined)	13µM*	?	25%	?	-23	-30%
